The record followed here is PMC7862700, “An all-to-all approach to the identification of sequence-specific readers for epigenetic DNA modifications on cytosine”.

Holding throughout (test): DAPPL (digital affinity profiling via proximity ligation, sequencing); 10 mM Tris-HCl pH 7.5, 50 mM NaCl, 1 mM DTT, 4% glycerol, room temperature, 30 min; GST-TFs on glutathione beads, 16-mer random dsDNA library, 0.1% formaldehyde crosslink after washing; high values mean tight binding
One assay concerns the target T1, FEV (Homo sapiens, UniProt Q99581 1-238).
T1 sequence: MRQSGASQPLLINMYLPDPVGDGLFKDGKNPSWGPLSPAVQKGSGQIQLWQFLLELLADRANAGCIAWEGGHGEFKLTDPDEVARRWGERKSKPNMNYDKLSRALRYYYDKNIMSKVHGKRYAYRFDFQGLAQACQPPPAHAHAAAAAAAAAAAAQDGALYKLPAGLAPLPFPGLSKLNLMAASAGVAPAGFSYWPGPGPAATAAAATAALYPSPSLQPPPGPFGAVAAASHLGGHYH
The note with it: protein: recombinant; tags: N-terminal GST; dsDNA, one strand shown. Put shortly:
(§1)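 Human transcription factors carrying a GST fusion were produced in yeast, bound to glutathione beads, tagged with DNA barcodes and pooled together with a tag-only sample. Each pool was held with 200 nmole of a random double-stranded 16-mer DNA library in Tris/NaCl/DTT/glycerol buffer for 30 min at room temperature, then washed, crosslinked in 0.1% formaldehyde, proximity-ligated with BsaI/T4 ligase (1 h, 37 °C), PCR-amplified and sequenced on an Illumina NextSeq500. Binding signal is the read frequency of each hexamer for a given factor divided by its frequency in the tag-only sample.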

The next assay concerns the target ETV5 (Homo sapiens, UniProt P41161 1-510). The note with it: protein: recombinant; tags: N-terminal GST; dsDNA, one strand shown. In short, it runs like this:
as §1

The target of the next assay is HSF1 (Homo sapiens, UniProt Q00613 1-529). The note with it: protein: recombinant; tags: N-terminal GST; chain copies: 3; dsDNA, one strand shown. In short, it runs like this:
as §1

The next assay concerns the target T2, SPIC (Homo sapiens, UniProt Q8N5J4 1-248).
T2 sequence: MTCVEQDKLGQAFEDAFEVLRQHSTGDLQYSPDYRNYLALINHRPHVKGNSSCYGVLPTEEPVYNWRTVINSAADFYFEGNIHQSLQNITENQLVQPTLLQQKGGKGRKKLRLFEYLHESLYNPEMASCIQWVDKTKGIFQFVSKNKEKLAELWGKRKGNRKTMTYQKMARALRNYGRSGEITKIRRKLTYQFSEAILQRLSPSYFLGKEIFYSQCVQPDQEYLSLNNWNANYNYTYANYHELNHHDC
Conditions: protein: recombinant; tags: N-terminal GST; dsDNA, one strand shown. In short, it runs like this: as §1

For another assay, the target named is ELF4 (Homo sapiens, UniProt Q99607 1-663). Conditions: protein: recombinant; tags: N-terminal GST; dsDNA, one strand shown. Put shortly: as §1
The target of the next assay is T3, ELK4 (Homo sapiens, UniProt P28324-2 1-405).
T3 sequence: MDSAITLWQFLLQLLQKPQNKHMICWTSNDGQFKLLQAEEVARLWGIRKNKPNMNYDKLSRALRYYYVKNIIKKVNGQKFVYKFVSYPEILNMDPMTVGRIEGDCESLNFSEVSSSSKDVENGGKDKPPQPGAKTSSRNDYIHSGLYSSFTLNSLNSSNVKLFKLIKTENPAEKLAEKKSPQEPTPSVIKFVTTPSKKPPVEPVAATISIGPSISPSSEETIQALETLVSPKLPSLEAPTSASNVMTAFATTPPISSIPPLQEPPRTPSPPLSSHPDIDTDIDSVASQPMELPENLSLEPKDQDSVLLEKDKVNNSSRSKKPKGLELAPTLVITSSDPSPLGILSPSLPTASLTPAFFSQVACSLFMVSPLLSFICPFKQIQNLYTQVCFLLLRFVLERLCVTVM
The note with it: protein: recombinant; tags: N-terminal GST; dsDNA, one strand shown. Put shortly: as §1

In a further assay the target is T4, ETV2 (Homo sapiens, UniProt O00321 1-342).
T4 sequence: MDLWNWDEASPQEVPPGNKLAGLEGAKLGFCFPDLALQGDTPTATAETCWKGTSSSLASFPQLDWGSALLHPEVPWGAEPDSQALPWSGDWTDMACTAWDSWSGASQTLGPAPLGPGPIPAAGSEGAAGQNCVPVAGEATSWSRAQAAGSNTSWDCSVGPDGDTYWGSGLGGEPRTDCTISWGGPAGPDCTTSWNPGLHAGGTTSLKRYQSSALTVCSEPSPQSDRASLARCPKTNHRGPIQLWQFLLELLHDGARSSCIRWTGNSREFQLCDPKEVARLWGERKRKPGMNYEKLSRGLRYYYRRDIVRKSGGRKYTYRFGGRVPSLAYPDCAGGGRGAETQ
The note with it: protein: recombinant; tags: N-terminal GST; dsDNA, one strand shown. Put shortly:
as §1

The next assay deals with T5, ELF3 (Homo sapiens, UniProt P78545 1-371).
T5 sequence: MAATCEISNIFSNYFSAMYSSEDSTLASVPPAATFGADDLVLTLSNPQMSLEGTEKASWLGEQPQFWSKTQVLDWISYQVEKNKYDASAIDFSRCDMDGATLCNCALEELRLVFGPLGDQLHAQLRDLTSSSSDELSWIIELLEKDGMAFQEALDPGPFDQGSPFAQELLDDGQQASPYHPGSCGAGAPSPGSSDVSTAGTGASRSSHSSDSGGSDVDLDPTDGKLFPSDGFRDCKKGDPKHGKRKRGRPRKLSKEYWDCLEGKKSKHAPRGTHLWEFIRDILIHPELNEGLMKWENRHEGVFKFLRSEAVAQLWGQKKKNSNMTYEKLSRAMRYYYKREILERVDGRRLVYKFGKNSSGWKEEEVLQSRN
Conditions: protein: recombinant; tags: N-terminal GST; dsDNA, one strand shown. Put shortly: as §1

Another assay concerns the target CRX (Homo sapiens, UniProt O43186 1-299). The note with it: protein: recombinant; tags: N-terminal GST; dsDNA, one strand shown. In short, it runs like this: as §1
Another assay deals with ETV1 (Homo sapiens, UniProt P50549 1-477). The note with it: protein: recombinant; tags: N-terminal GST; dsDNA, one strand shown. Put shortly: as §1
The next assay concerns the target T6, ERF (Homo sapiens, UniProt P50548 1-548).
T6 sequence: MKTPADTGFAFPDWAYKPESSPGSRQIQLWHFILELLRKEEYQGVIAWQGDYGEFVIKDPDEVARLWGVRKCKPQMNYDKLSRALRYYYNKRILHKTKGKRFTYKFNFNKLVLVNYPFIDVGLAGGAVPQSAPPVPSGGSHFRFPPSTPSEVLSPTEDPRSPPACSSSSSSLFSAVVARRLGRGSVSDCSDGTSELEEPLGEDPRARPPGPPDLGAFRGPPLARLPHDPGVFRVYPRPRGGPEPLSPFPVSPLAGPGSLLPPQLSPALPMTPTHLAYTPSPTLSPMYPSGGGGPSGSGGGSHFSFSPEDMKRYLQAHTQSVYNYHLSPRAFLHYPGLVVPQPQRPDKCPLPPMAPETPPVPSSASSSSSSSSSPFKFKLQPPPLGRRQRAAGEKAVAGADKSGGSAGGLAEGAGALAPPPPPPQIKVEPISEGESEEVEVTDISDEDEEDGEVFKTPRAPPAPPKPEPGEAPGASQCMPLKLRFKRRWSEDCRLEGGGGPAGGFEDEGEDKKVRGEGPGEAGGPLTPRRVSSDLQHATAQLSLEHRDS
Conditions: protein: recombinant; tags: N-terminal GST; dsDNA, one strand shown. In short, it runs like this: as §1

In the next assay the target is T7, ETV3L (Homo sapiens, UniProt Q6ZN32 1-361).
T7 sequence: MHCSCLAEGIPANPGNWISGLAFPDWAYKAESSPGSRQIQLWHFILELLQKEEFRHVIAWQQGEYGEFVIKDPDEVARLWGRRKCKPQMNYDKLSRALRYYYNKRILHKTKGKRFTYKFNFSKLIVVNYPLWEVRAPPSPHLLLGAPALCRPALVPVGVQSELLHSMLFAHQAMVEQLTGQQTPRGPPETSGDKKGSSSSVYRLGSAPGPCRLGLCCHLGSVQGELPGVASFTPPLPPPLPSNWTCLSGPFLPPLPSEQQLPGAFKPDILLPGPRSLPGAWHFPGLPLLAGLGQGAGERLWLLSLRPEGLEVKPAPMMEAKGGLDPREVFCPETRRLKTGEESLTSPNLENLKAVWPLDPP
The note with it: protein: recombinant; tags: N-terminal GST; dsDNA, one strand shown. In short, it runs like this:
as §1

In a further assay the target is T8, ETS2 (Homo sapiens, UniProt P15036 1-469).
T8 sequence: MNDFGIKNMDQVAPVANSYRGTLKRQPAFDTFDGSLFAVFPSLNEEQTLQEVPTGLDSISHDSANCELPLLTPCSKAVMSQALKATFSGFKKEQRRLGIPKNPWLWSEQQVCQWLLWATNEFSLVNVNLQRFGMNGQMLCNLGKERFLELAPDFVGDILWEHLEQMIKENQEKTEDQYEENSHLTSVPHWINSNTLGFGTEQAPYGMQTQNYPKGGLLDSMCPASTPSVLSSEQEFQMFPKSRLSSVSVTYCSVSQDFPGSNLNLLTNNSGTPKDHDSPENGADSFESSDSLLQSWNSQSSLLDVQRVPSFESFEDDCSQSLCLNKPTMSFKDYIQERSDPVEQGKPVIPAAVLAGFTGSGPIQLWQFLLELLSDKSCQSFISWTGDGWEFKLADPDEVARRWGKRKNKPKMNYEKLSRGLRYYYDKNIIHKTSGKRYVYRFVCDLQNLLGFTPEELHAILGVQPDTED
The note with it: protein: recombinant; tags: N-terminal GST; dsDNA, one strand shown. In short, it runs like this:
as §1

A further assay addresses T9, SPDEF (Homo sapiens, UniProt O95238 1-335).
T9 sequence: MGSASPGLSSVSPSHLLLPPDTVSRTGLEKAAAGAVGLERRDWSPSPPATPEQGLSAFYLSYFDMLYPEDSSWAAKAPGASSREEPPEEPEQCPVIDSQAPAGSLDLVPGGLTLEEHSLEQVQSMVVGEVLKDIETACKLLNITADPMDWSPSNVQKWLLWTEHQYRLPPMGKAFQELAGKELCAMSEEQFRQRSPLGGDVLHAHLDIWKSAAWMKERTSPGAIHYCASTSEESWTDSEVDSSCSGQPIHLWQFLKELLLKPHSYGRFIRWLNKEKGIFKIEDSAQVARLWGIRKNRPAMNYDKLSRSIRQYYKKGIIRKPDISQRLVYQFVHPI
The note with it: protein: recombinant; tags: N-terminal GST; dsDNA, one strand shown. In short, it runs like this:
as §1

The target of the next assay is T10, ETV7 (Homo sapiens, UniProt Q9Y603 1-341).
T10 sequence: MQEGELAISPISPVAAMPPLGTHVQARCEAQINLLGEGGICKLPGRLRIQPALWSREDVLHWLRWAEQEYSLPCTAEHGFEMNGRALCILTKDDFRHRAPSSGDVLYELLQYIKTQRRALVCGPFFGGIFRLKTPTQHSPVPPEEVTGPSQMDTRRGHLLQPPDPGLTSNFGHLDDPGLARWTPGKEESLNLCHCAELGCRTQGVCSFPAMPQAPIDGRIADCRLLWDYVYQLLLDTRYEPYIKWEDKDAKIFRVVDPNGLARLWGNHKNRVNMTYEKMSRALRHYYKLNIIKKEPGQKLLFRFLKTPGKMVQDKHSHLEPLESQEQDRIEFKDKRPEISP
The note with it: protein: recombinant; tags: N-terminal GST; dsDNA, one strand shown. Put shortly: as §1

Another assay addresses T11, ELF5 (Homo sapiens, UniProt Q9UKW6-2 1-255).
T11 sequence: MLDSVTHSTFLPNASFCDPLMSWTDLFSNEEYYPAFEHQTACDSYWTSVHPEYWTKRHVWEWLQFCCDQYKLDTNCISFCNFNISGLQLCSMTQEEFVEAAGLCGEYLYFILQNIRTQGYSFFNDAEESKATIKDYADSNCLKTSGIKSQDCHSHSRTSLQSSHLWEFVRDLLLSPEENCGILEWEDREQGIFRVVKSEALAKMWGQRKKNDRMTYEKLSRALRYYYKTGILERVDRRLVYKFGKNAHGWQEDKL
The note with it: protein: recombinant; tags: N-terminal GST; dsDNA, one strand shown. Put shortly:
as §1

The next assay addresses T12, ETV3 (Homo sapiens, UniProt P41162-2 1-143).
T12 sequence: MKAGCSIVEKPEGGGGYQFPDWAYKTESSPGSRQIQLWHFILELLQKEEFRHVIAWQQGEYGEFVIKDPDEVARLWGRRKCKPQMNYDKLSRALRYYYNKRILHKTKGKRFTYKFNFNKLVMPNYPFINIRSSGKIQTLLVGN
Conditions: protein: recombinant; tags: N-terminal GST; dsDNA, one strand shown. In short, it runs like this:
as §1

The target of a further assay is ETV6 (Homo sapiens, UniProt P41212 1-452). The note with it: protein: recombinant; tags: N-terminal GST; dsDNA, one strand shown. In short, it runs like this: as §1
Chain of ETV6 (P41212 whole entry): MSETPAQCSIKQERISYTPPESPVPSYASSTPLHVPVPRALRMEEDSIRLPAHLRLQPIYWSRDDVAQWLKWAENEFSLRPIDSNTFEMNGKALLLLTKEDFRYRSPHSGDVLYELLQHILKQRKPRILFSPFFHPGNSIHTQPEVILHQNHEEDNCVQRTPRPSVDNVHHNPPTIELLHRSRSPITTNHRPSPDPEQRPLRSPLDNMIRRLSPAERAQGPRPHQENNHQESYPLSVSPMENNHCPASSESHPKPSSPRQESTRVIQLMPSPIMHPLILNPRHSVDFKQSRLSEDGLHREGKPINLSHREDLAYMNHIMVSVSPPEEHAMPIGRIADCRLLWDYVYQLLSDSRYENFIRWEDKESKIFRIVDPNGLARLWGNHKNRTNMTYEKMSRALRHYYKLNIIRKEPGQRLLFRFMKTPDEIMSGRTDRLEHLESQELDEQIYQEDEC

Chain of CRX (O43186 whole entry): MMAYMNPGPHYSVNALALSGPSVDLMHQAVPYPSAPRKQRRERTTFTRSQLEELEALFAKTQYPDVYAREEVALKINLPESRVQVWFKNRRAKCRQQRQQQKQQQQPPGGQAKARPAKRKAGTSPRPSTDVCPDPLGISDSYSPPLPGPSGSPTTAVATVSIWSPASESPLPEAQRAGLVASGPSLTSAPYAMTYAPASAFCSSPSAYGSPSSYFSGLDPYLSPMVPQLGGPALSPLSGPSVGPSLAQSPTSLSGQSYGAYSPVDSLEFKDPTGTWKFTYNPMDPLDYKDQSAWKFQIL
Chain of ETV1 (P50549 whole entry): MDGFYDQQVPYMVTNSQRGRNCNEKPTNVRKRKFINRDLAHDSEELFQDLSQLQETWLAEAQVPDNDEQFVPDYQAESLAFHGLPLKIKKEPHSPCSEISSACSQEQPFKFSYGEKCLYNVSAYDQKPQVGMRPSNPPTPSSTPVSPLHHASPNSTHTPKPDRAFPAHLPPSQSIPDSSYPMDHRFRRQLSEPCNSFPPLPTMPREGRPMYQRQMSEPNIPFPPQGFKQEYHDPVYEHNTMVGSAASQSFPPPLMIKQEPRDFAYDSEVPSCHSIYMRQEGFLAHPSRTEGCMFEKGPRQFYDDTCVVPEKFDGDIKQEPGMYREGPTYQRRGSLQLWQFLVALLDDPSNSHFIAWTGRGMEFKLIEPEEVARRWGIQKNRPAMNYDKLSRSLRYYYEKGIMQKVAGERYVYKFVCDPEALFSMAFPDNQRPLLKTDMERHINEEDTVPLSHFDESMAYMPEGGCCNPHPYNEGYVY
Chain of ELF4 (Q99607 whole entry): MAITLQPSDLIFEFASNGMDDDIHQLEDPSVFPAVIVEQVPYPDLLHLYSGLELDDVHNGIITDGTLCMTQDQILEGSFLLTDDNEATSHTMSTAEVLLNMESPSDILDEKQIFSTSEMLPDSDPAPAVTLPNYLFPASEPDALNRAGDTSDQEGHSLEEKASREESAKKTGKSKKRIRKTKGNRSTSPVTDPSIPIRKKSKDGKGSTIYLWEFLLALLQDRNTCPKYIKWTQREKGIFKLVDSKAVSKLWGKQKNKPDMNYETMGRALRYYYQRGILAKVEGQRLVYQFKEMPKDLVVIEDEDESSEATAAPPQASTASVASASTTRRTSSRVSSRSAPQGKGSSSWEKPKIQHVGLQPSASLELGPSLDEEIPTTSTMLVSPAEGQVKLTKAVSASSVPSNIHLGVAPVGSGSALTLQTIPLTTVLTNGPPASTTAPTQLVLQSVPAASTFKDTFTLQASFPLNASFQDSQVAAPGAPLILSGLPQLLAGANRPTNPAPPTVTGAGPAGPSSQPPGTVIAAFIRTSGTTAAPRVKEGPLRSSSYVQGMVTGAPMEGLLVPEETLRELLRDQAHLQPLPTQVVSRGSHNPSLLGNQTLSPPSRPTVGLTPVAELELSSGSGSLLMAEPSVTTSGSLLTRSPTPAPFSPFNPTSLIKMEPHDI
Chain of HSF1 (Q00613 whole entry): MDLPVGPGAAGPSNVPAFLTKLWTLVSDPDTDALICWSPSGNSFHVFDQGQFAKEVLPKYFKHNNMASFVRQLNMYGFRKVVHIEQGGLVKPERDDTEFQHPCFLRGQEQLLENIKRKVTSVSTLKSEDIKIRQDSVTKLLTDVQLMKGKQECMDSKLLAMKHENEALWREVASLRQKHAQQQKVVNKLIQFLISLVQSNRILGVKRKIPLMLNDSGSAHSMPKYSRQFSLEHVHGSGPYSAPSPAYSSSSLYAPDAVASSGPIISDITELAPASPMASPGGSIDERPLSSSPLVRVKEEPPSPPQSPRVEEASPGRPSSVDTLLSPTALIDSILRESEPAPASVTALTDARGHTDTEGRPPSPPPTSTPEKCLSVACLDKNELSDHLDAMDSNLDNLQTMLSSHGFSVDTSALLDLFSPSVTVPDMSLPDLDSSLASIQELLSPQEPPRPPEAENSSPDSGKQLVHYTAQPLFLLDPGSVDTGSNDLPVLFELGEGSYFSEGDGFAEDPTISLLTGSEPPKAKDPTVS
Chain of ETV5 (P41161 whole entry): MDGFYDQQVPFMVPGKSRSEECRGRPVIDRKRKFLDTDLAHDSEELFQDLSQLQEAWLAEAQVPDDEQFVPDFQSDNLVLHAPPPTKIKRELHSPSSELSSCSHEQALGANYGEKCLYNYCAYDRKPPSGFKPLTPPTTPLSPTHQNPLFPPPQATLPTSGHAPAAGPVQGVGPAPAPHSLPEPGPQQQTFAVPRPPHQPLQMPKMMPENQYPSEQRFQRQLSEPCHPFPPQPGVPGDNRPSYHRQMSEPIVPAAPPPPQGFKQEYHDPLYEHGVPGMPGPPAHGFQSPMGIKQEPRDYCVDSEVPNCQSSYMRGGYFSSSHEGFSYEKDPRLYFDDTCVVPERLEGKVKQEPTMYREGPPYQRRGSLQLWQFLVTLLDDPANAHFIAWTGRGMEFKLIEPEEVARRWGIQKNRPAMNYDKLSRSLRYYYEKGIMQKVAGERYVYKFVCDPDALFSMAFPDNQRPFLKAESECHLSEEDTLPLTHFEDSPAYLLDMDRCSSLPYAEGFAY

With GTATTA, the binding signal was 1.09 fold enrichment (6-mer frequency, TF over GST control) in the assay with FEV; 1.14 fold enrichment (6-mer frequency, TF over GST control) in the assay with ETV5; 1.62 fold enrichment (6-mer frequency, TF over GST control) in the assay with HSF1; 1.04 fold enrichment (6-mer frequency, TF over GST control) with SPIC; 1.08 fold enrichment (6-mer frequency, TF over GST control) in the assay with ELF4; 1.14 fold enrichment (6-mer frequency, TF over GST control) with ELK4. The binding signal in the assay with ETV2 was 1.2 fold enrichment (6-mer frequency, TF over GST control); with ELF3, 1.09 fold enrichment (6-mer frequency, TF over GST control); in the assay with CRX, 2.49 fold enrichment (6-mer frequency, TF over GST control); with ETV1, 1.13 fold enrichment (6-mer frequency, TF over GST control); with ERF, 1.24 fold enrichment (6-mer frequency, TF over GST control); in the assay with ETV3L it was 1.04 fold enrichment (6-mer frequency, TF over GST control). Further, the binding signal with ETS2 is 1.07 fold enrichment (6-mer frequency, TF over GST control); with SPDEF it was 1.17 fold enrichment (6-mer frequency, TF over GST control); with ETV7, 1.05 fold enrichment (6-mer frequency, TF over GST control); with ELF5, 1.02 fold enrichment (6-mer frequency, TF over GST control); with ETV3, 1.14 fold enrichment (6-mer frequency, TF over GST control); in the assay with ETV6, 1.16 fold enrichment (6-mer frequency, TF over GST control).
